In PubChem BioAssay (NCI):
The panel holds about 83,000 compounds, 20% with a hit somewhere; the sample as a whole holds those more often.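 The test compound was applied at a single concentration to cells in 96-well plates for 48 hours, and percent growth was recorded.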 A number with no mark means an inactive call. Calls of active or inactive are those of the source. Rule for the calls: active = growth percent below 10; inactive = the rest.

test system: MDA-MB-468 breast; test: NCI-60 one-dose screen, 48 h (100 = growth as untreated, 0 = no growth, -100 = all killed); details: 10 µM unless noted

Compound | growth
O=C1CC(c2cccc(F)c2)c2c(n[nH]c2-c2ccc(Cl)cc2)N1 (stereo not given) | 68.4%
CC1C(=O)CCCC1=O | 122%
COc1ccc(-c2c3c(N)c4c(nc3nc3c2c(C)nn3-c2ccccc2)CCCCC4)cc1 | 76%
COc1cccc(/C=C/C(=O)c2sc(Nc3ccc(O)cc3)nc2C)c1 | 97.2%
CC[C@@]1(OC(=O)CN(C)C)C(=O)OCc2c1cc1n(c2=O)Cc2cc3c(N)cccc3nc2-1 | -66.4% (active)
CC(C)(C)c1nc2c(s1)c1nc(N)ncc1c1ccc(NS(=O)(=O)c3c(F)cccc3F)c(F)c12 | 60.2%
Nc1ccc(-c2cc3c(NCc4ccccc4)ncnc3s2)cc1 | 4.36% (active)
COc1ccc(-c2nc(SCCC(C)C)nc(N/N=C\c3ccc(O)cc3)c2C#N)cc1 | 88.8%
COc1ccc(-c2nn(-c3cccc(Cl)c3)cc2-c2c(C#N)c(=O)n3[nH]c(-c4ccc(C)cc4)nc3c2C#N)cc1 | -1.87% (active)
Fc1ccc(CNc2cccc3[nH]c(C(F)(F)F)nc23)cc1 | 99.7%
O=C(O)C(CCc1ccccc1)NCc1ccccc1 (stereo not given) | 108%
C=CC(=O)Nc1ccc(Oc2nccc(Nc3nnc(-c4ccc(C)cc4)s3)n2)cc1 | 111%
CC(=O)NCC(=O)Nc1ccc(-c2nnc3ccccn23)nc1.CC(=O)NCC(=O)Nc1ccc(-c2nnc3ccccn23)nc1.[Pt+2] | 116%
Fc1ccc(/C=C/[C@@H]2C[C@@H](F)CCO2)cc1 | 84%
Cn1ccc2c3c(ccc21)CC3=O | 106%
O=C(/C=C/c1ccccc1)Nc1ncc(Cc2ccccc2Cl)s1 | 8.79% (active)
O=C(Nc1ccc(Oc2cccc(F)c2)c(Cl)c1)c1cccnc1 | -9.22% (active)
CS(=O)(=O)c1nccc(-c2c(-c3cccc(OCCc4ccccc4)c3)nc3sccn23)n1 | 20.2%
COC1=CC(c2ccc[nH]2)=N/C1=C\c1[nH]c(C)c(C(=O)OCCn2cc(CCC[C@@H]3Cc4cc(O)ccc4C4CC[C@]5(C)[C@@H](O)CC[C@H]5C43)nn2)c1C (stereo not given in full) | 78%
COc1cc(/C=C/C(=O)c2ccc(Oc3ncnc4ccccc34)cc2)cc(OC)c1OC | 13.8%

Compound | growth
O=C(CCCC(=O)N/N=C/c1cc(Cl)ccc1O)N/N=C\c1cc(Cl)ccc1O | 10.3%
COc1ccc(-n2c(C(O)c3ccccc3)n[nH]c2=S)cc1 (stereo not given) | 98.6%
CSc1cc(SC)ncn1 | 108%
COc1ccc(C2CC(c3cccc(Nc4ccncc4)c3)=NN2c2cc(Cl)cc(Cl)c2)cc1 (stereo not given) | 43.3%
Nc1c(Cl)cccc1[N+](=O)[O-] | 115%
COc1ccc2c(c1)N(CCO)C1=C(C(=O)OC1)C2c1ccc(OC)c(OC)c1 (stereo not given) | 0.0938% (active)
COc1ccc(/C=C/C(=O)/C=C(/C=C/c2ccc(OC)c(OC)c2)OB(F)F)cc1OC | 45.6%
CO[C@H](C(=O)[C@@H](O)[C@@H](C)O)[C@@H]1Cc2cc3cc(O[C@H]4C[C@@H](O[C@H]5C[C@@H](O)[C@H](O)C(C)O5)[C@H](O)C(C)O4)c(C)c(O)c3c(O)c2C(=O)[C@H]1O[C@H]1C[C@@H](O[C@H]2C[C@@H](O[C@H]3C[C@@H](OC)[C@H](O)C(C)O3)[C@@H](O)C(C)O2)C(O)(O)C(C)O1 (stereo not given in full) | -30.2% (active)
O=C1CSC(c2cn(-c3ccccc3)nc2-c2ccc(Cl)cc2)N1c1ccccc1 (stereo not given) | 104%
COc1ncc(-c2ccc3nccc(C#CCCCCC(=O)NO)c3c2)cc1NS(=O)(=O)c1ccc(F)cc1F | -37.1% (active)
CC1(C)CC[C@]2(C(=O)O)CC[C@]3(C)[C@H](CC[C@@H]4[C@@]5(C)CCC(=O)C(C)(C)[C@@H]5CC[C@]43C)[C@H]2[C@H]1OC(=O)C(F)(F)F | -71% [100 µM] (active)
Cc1nn(-c2ccccc2)c(Cl)c1C(CC(=O)c1ccc(Cl)cc1)CC(=O)c1ccc(Cl)cc1 | 87.7%
O=C(CSSCC(=O)c1ccc(Cl)cc1)c1ccc(Cl)cc1 | 74.8%
NC(=O)c1c(NC(=O)c2cccc(C(F)(F)F)c2)sc2c1CCC(=O)C2 | -38.1% (active)
COc1ccc(C(=O)c2cc(C)c(OC)c(C)c2)c(OC)c1OC(=O)C(Cl)Cl | 11.4%
CN1CCN(c2ccc(Nc3nc(NCCNS(=O)(=O)c4ccccc4)c4sccc4n3)cc2)CC1 | 90.5%
COc1ccc(OC)c(NC=O)c1 | 97%
C=C1C(=O)O[C@H]2[C@H]1CC/C(COC(=O)NCc1ccc(OC)cc1)=C\CC[C@@]1(C)O[C@@H]21 | 27.7%
COc1cccc(Cc2nn3cc(-c4ccccc4)nc3s2)c1 | 92.1%
CN(C(=O)c1ccccc1)N(C)C(=O)c1ccccc1 | 120%
